# Compound activity deposited in PubChem BioAssay by National Center for Advancing Translational Sciences (NCATS).
# Shown are actives, neighbours in structure and some others; about 18% of the full set was active somewhere.
# TDP1 cell CPT = growth inhibition of DT40 Tdp1-/-;hTDP1 cells with camptothecin (screen for TDP1 inhibitors); chicken DT40 Tdp1-/-;hTDP1 cells + 20 nM CPT, ATP luminescence, 48 h; 12% of 420,000 active; Potency, µM (series often up to 46.2 µM), for inactives: at the highest dose activity change, negative = growth inhibition, usual class: inhibitors; AID 686979; note: potency is the fitted concentration of half-maximal effect; nearly all actives have a fitted effect of over 55% in size
#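 Chicken DT40 Tdp1-/- cells complemented with human TDP1, 400 cells/well, exposed to compounds plus 20 nM camptothecin for at least 48 h at 37 C; viability read as ATP content by CellTiter-Glo luminescence.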
# IL-1B inflam inh = inhibitors of inflammasome signaling (IL-1 beta secretion). activity change, % at 57.5 µM. THP-1 LPS/ATP IL-1B secretion, AlphaLISA, 16 h; hits give low values. 4.7% of 360,000 active. AID 743279; in the data active = activity change below about -50%; inconclusive = mostly about -30% to -49%
#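 THP-1 cells pretreated 1 hr with compounds (up to 57.5 uM final), then stimulated with LPS (250 ng/mL final) plus ATP (1.25 mM final); secreted IL-1B measured by AlphaLISA after 16 hr, decreased signal indicating inhibition.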
# CtBP-E1A blk = CtBP/E1A binding inhibition | AlphaScreen GST-E1A/His-CtBP binding, 1536-well; hits give low values | activity change, % (test concentration not listed) | 0.49% of 340,000 active; in the data active = activity change below about -65%; inconclusive = mostly about -30% to -63%
#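 Protein mix (5X: 125 nM each GST-E1A, His-CtBP) was incubated with pinned compound 2 h at 37 deg C in dark, in 50 mM Tris pH 8.0 buffer with 300 mM NaCl. Glutathione donor and nickel acceptor beads followed; AlphaScreen signal read after 1 h.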
# Six1-Eya2 inh = blocks human Six1 binding to Eya2; Q15475+O00167; AlphaScreen GST-Six1/His-Eya2 binding, biochemical; hits give low values; activity change, % (concentration not given with the values); 0.56% of 360,000 active; AID 651725; in the data active = activity change below about -65%; inconclusive = mostly about -30% to -63%
#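 AlphaScreen luminescence read after one hour at 37 °C in darkness. Pin-transferred compounds met GST-Six1 and His-Eya2 protein (5X stock 250 nM/500 nM) plus glutathione donor and Ni-chelate acceptor beads (5X, 50 ug/mL).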
# TDP1 block = inhibitors of human tyrosyl-DNA phosphodiesterase TDP1 | Q9NUW8 | recombinant TDP1, AlphaScreen DNA substrate cleavage | Potency, µM (highest dose often 130 µM), for inactives: at the top dose activity change, negative = inhibition, usual class: inhibitors | 0.28% of 350,000 active | AID 485290; note: potency is the fitted concentration of half-maximal effect; nearly all actives have a fitted effect of over 40% in size
# Target sequence (Q9NUW8 whole entry, looked up): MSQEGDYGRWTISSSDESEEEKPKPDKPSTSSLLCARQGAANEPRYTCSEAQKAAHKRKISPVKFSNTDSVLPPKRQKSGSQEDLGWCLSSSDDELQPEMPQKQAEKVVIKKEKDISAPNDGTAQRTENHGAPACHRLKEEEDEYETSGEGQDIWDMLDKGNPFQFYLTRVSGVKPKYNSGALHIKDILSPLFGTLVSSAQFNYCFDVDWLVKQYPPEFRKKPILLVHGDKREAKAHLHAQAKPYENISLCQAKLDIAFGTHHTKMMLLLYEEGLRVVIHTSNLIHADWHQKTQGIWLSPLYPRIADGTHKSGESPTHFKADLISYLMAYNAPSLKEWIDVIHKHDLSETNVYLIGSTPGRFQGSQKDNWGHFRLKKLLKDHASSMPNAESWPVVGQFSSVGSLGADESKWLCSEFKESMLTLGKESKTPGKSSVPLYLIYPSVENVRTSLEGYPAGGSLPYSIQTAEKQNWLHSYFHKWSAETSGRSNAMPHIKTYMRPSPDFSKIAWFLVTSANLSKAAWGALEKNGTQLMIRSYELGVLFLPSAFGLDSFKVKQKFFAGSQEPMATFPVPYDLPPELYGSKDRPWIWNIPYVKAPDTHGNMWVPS
#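 Recombinant E. coli-expressed Tdp1 (1 nM) preincubated with compound 15 min at RT, then 5'-biotin/3'-phosphotyrosine-FITC DNA substrate (15 nM) added for 5 min. AlphaScreen beads (10 ug/ml) added, 10 min RT; tyrosine-FITC cleavage read as signal loss.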
# TDP1 cell noCPT = qHTS for Inhibitors of human tyrosyl-DNA phosphodiesterase 1 (TDP1): qHTS in cells in absence of CPT; Potency, µM (titrated, usually from 46.2 µM), for inactives: at the top dose activity change, negative = growth inhibition, hits mostly inhibitors; 15% of 420,000 active; DT40 Tdp1-/- hTDP1 cells, no CPT, ATP luminescence, 48 h; AID 686978, 2013; note: potency is the fitted concentration of half-maximal effect; nearly all actives have a fitted effect of over 55% in size
#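 Growth kinetics read by CellTiter-Glo luminescence after ≥48 hr at 37 °C. Cells: DT40 Tdp1-/- stably carrying human TDP1, 400 per well, compound exposure in the absence of CPT (DMSO vehicle).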
# Numbers without * were called inactive; ? = inconclusive; . = no result shown; [ ] = remark or other dose. Unless noted, calls come from the whole dose curve; as a rule, active = well fitted curve in the direction sought with a large enough effect; inconclusive = small, poorly fitted or top-dose-only effect, or another doubt; inactive = no such curve, though single readings can be large; an effect the other way counts as inactive or inconclusive. % is set by controls: 0 for no effect and ±100 for the full control effect.
SMILES,TDP1 cell CPT,IL-1B inflam inh,CtBP-E1A blk,Six1-Eya2 inh,TDP1 block,TDP1 cell noCPT
CC(=O)N1CCN(C(=O)c2ccc(Cl)c(S(=O)(=O)N3CC(C)OC(C)C3)c2)CC1 (centres undefined),-0.6%,-1.3,-3.5,13.9,0.0%,8.8%
c1ccc(-c2cn(C[C@H]3CC[C@H](Cn4cc(-c5ccccn5)nn4)O3)nn2)nc1,-5.5%,-6.0,-90.2*,-91.7*,.,4.7%
COc1cc(NC(=O)Nc2nnc([C@@H]3C[C@H](O)[C@@H](CO)O3)s2)cc(OC)c1OC,-22.3%,-5.5,-2.1,0.8,.,-8.3%
CC1Cc2ccccc2N1C(=O)c1ccc(N2CCCC2)c([N+](=O)[O-])c1 (centres undefined),?,-81.7*,?,?,5.4%,?
COc1ccc(C(C)(C)C)cc1NC(=O)C1C2C=CC(C2)C1C(=O)O (centres undefined),-24.2%,0.0,-7.0,-0.7,-10.0%,?
Cc1ccc(C)c(NC(=O)c2cc3ccccn3n2)c1,-23.2%,-1.3,5.8,3.0,3.3%,-27.0%
Cn1cnnc1Sc1ccc(/C=C(\CC(=O)O)c2nc3ccccc3s2)cc1[N+](=O)[O-],-9.1%,15.1,-12.5,-17.4,-2.4%,0.8%
Cc1cccc2cc(CN(Cc3ccccc3)C(=S)NCCCN(C)C)c(=O)[nH]c12,?,-84.5*,-11.6,-11.0,2.6%,?
COc1ccc(NC(=O)C2CCN(c3cnccn3)CC2)cc1OC,15.1%,-3.0,-8.4,6.9,11.5%,-23.0%
Cc1nn(-c2ccccn2)c(N)c1N=O,-3.7%,7.2,-12.7,-28.1,4.8%,-15.6%
COc1cc2c(NC3CCN(C)CC3)nc(N3CCCN(C)CC3)nc2cc1OCCCCCN,?,.,.,.,.,-16.5%
N#C/C(=C/C1=C(N2CCOCC2)C(=C/c2cccc([N+](=O)[O-])c2)/CC1)C(=O)Nc1ccccc1F,10.3µM*,1.2,-7.2,-16.5,.,8.2µM*
COc1cc(C2=NOC(C(=O)NCc3ccc(F)cc3)C2)cc(OC)c1OC (centres undefined),0.82µM*,25.4,-1.5,0.0,-9.1%,0.581µM*
Cc1cccc(CNC(=O)c2cnn(-c3nccc(-c4cc5ccccc5o4)n3)c2C2CC2)n1,-1.0%[9.04 µM],.,.,.,.,?
COc1cccc(C(=O)NCCSCc2c(F)cccc2Cl)c1,1.5%,-65.2*,7.2,1.0,.,?
Cc1ccc(S(=O)(=O)N(C)Cc2nc(-c3ccc(Br)cc3)no2)cc1,?,43.5,12.3,2.8,.,18.4µM*
CCCN1C(=O)/C(=C/c2ccc(N3CCCC3)c(C)c2)NC1=S,16.4µM*,-25.3,-18.8,-15.9,4.0%,20.6µM*
CCCCNc1nc(Oc2ccc(=O)[nH]n2)nc(N(C)C)n1,1.3%,.,.,.,2.3%,-0.5%
c1ccc(COc2ccccc2CNC23CC4CC(CC(C4)C2)C3)cc1,18.4µM*,-95.3*,-1.9,3.1,0.0%,14.6µM*
O=C1OCCN1C(=O)[C@H]1[C@H](c2ccc(Cl)cc2)C(c2ccc(F)cc2)=NN1c1ccc(Br)cc1,?,-21.8,6.7,30.9,-3.1%[56.1 µM],?
COc1cc(NC(=O)c2ccc(-c3cccc([N+](=O)[O-])c3)o2)ccc1NC(=O)C(C)C,?,10.5,-1.8,-1.4,3.9%,20.6µM*
CCOC(=O)CNC(=O)CSc1nnc(Cn2c(=O)sc3ccccc32)n1-c1ccccc1C,?,-93.8*,8.1,-0.8,6.8%,?
O=S(=O)(c1cccs1)N1CCN(CC(O)COc2cc(Cl)ccc2Cl)CC1 (centres undefined),?,-16.2,-4.4,-4.3,3.0%,23.1µM*
COc1ccccc1NC(=O)NC1(C(=O)N2CCOCC2)CCCCC1,-4.8%,-20.3,3.2,0.8,13.3%,-3.3%
CCOc1ccc(Nc2oc(-c3cccc(Cl)c3)nc2C#N)cc1,?,7.3,6.3,2.8,3.3%,?
SMILES,TDP1 cell CPT,IL-1B inflam inh,CtBP-E1A blk,Six1-Eya2 inh,TDP1 block,TDP1 cell noCPT
CC(C)CC1Nc2ncnc(N3CCN(c4ccccc4)CC3)c2N(Cc2ccc(Cl)cc2)C1=O (centres undefined),?,-29.8,-14.2,-19.8,3.6%,18.4µM*
NC(=O)c1nc(-c2ccccc2)c(-c2ccccc2)[nH]c1=O,0.581µM*,-15.0,-1.8,-8.1,.,2.31µM*
CC(C)(C)c1ccc(/C=N/OCC(=O)NCc2ccccc2)cc1,?,5.2,10.4,0.5,-5.4%,?
COc1ccc(CN2C(=O)c3cccnc3C2=O)cc1S(=O)(=O)NCc1ccc(C)cc1,-0.2%,-7.3,.,3.5,2.5%,-8.1%
N#Cc1ccccc1CSc1nc2ccsc2c(=O)n1Cc1ccccn1,?,18.7,0.0,21.8,2.7%,?
C=CCNC(=O)c1onc(CSc2ccccc2CC)c1C(=O)O,-4.3%,16.2,3.2,0.8,2.1%,-1.6%
Cc1ccccc1CNC(=O)C(=O)NCC(c1ccc2c(c1)OCO2)N1CCOCC1 (centres undefined),1.8%,.,.,.,5.5%,-12.8%
COc1ccc(CC(=O)Nc2ccc(S(=O)(=O)N3CCOCC3)cc2)cc1,-17.8%,-0.7,-3.0,5.8,0.6%,-24.2%
Cc1cccc(Cn2c(SCCN3CCOCC3)nc3c2c(=O)n(C)c(=O)n3C)c1,-25.0%,-21.8,6.6,0.8,5.2%,?
CC(C)(C)OC(=O)C[C@H]1C/C=C\C[C@@H](CC(=O)N(CCO)Cc2ccccc2)C(=O)NC[C@H](c2ccccc2)OC1=O,20.6µM*,-0.5,4.7,4.3,0.4%,14.6µM*
CC1=C(C(=O)Nc2ccccc2)C(c2ccccc2Cl)n2ncc(C(=O)Nc3cccc(C)c3)c2N1 (centres undefined),?,.,.,.,3.2%,18.4µM*
O=C(N/N=C/c1cccc(F)c1)c1cc(-c2ccco2)nc2ccccc12,14.6µM*,28.5,-1.5,-28.7,.,10.3µM*
O=C(C[C@H]1CC[C@@H]2[C@H](COC[C@@H](O)CN2Cc2cccc(F)c2)O1)NCC1CCCCC1,20.6µM*,22.2,4.9,-1.7,.,20.6µM*
Cc1ccc(OCCSc2nc(-c3ccccc3C)nc3cc(=O)[nH]n23)cc1Cl,16.4µM*,.,.,.,5.3%,16.4µM*
COC(=O)C=C1CCC2C3CCC4=CC(=O)CCC4(C)C3C(=O)CC12C (centres undefined),-27.7%,-16.7,-0.4,2.8,.,?
CC1(C(=O)N/N=C/c2ccccc2)CC1(Cl)Cl (centres undefined),-3.9%,7.7,-15.2,0.0,.,-15.8%
COc1ccc(OC)c(NC(=O)CSc2nc3ccccc3c(=O)n2CCC(=O)NC2CCCCC2)c1,-6.5%,.,.,.,4.4%,-5.6%
Cc1nc2ccccn2c1C(=O)/C=C/c1ccc(F)cc1,?,-108.3*,0.9,6.1,-5.9%,20.6µM*
COc1ccccc1NS(=O)(=O)c1cccs1,16.1%,15.0,7.3,7.5,1.9%,-8.2%
